The structures appear in SMILES notation. Activity calls are given as the source filed them. Rule for the calls: active = hit-call score of the fitted dose curve at least 0.9, where 1 is the maximum; inactive = score below 0.9.

The record followed here is PubChem BioAssay (EPA / NIEHS).

Read-out in this assay: Intercellular Adhesion Molecule 1 (ICAM1), ICAM1 (gene 3383)
The assay is described as follows: LTEA_HepaRG_ICAM1: Life Technologies and Expression Analysis (LTEA) Assay for Intercellular Adhesion Molecule 1 (ICAM1) using HepaRG (AID 2283507). The following applies: mRNA level, 48 h; actives raise or lower the signal. As for the experimental part: LTEA_HepaRG is a cell based, multiplexed-readout assay that uses HepaRG, a human liver cell line, with measurements taken at 48 hours after chemical dosing on a 96-well plate.LTEA_HepaRG_ICAM1 is one of 102 assay component(s) measured in the LTEA HepaRG cell culture assay. It is a marker of Fibrosis.Data from the assay component LTEA_HepaRG_ICAM1 was analyzed into 1 endpoint. This assay endpoint, LTEA_HepaRG_ICAM1, was analyzed with bidirectional fitting relative to DMSO as the negative control and baseline of activity. Using a type of inducible reporter, measures of mRNA induction for gain or loss-of-signal activity can be used to understand regulation of transcription factor activity. To generalize the intended target to other relatable targets, this assay endpoint is annotated to the cell adhesion molecules intended target family, where the subfamily is Immunoglobulin CAM.
A total of 1060 chemcials from the ToxCast library were tested in eight-point concentration-response experiments. Cell culture and cytotoxicity assays were conducted at Thermo Fisher Scientific's Custom Services facility (Madison, WI). A single lot of human HepaRG cells (Thermo Fisher Scientific, Frederick, MD) was used for the cell culture experiments. 96-well format collagen type I coated plates of human HepaRG cells were prepared using established methods. Briefly, cryopreserved HepaRG cells were thawed, plated at a density of approximately 100,000 cells/well in HepaRG Thaw, Plate, and General Purpose media (HPRG770, Thermo Fisher Scientific), and incubated for 48 hours. 0.5% DMSO was selected as vehicle control to balance the requisite need of DMSO in HepaRG cultures to maintain differentiation (for example, baseline metabolism, proportions of hepatocytes vs. cholangiocytes), while enabling further hepatic receptor pathway activation (for example, PXR and CAR) in response to chemical exposure. 48 hours after plating, the culture medium was replaced with HepaRG Serum-Free Incudtion Media. Cells were exposed to each test chemical in duplicate and maintained in CO2 incubators for another 48 hours. Chemical plates were thawed to room temperature and 200x concentrations of treatment groups were prepared. 8-point conentration-reponse curves were made with the highest exposure at 100 uM, followed by half-log dilutions, all in 0.5% DMSO. Each test plate contained variouse controls, induction positive controls (1mM phenobarbital), cytotoxicity positive controls ([…] aflatoxin B1), vehicle controls (0.5% DMSO), and total lysis controls (0.5% DMSO). Cell morphology images were taken using an Essen IncuCyte FLR automated microscope, with six 96-well plates imaged in about 24 minutes. Images were captured and exported and JPEG files. Spent culture media was transfered to black-well plates for the LDH assay, and remaining media was sorted at -80 C for later use. Cells were treated with RLT buffer and frozen until shipped for gene expression analysis. Total RNA was isolated from the cell suspension in 75 uL of Buffer RLT (Qiagen, Germantown, MD 20874) by Quintiles/Expression Analysis (Durham, NC) using a custom isolation procedure. Total RNA from each plate well was transferred to a preamplification plate. Fluidigm's 96.96 Dynamic ArrayTM (Fluidigm, Amsterdam, the Netherlands) technology was used for gene expression analyses by quantitative reverse transcription polymerase chain reaction (qRT-PCR, performed by Quintiles/Expression Analysis, Durham, NC)89. Standard TaqManTM Assays (Applied Biosystems/ThermoFisher Scientific, Foster City, CA) were used to assess the expression of 93 genes selected based on their selectivity and sensitivity to important hepatic receptors known to be modulated by environmental chemicals; importance in human hepatocyte functionality; and hepatotoxicity. […]
As to `CCOC(=O)[C@]1(c2ccccc2)Oc2ccccc2[C@@H]1N`, the call was inactive. The same measure, in the same setting: with `COC(=O)Nc1nc2ccccc2[nH]1` the entry was “inactive”; with `Oc1ccccc1Cl`, “inactive”.

`CC(C)(OOC(C)(C)c1ccccc1)c1ccccc1`: the compound was called inactive.

Regarding `[As]#[In]`, the outcome was inactive. Same read-out and setting: the same measure for `CCN(CC)CCO`: “inactive”; for `c1ccc2c(c1)oc1ccccc12`: “inactive”; for `Oc1ccc2ccc3cccc4ccc1c2c34`: “inactive”.

On to `[O-][Cl+]O`, for which the compound was classed as inactive. The same measure, in the same setting: the same measure for `Clc1ccc(C(c2ccc(Cl)cc2)C(Cl)(Cl)Cl)cc1`: “inactive”; for `Brc1ccc(Oc2ccccc2)cc1`: “inactive”; for `O=[N+]([O-])c1ccc(Oc2ccc(Cl)cc2Cl)cc1`: “inactive”.

Turning to `CCNS(=O)(=O)C(F)(F)C(F)(F)C(F)(F)C(F)(F)C(F)(F)C(F)(F)C(F)(F)C(F)(F)F`, the call was inactive. Same read-out and setting: with `O=C(O)C1C2CCC(O2)C1C(=O)O` (stereo not given) the entry was “inactive”; with `c1ccc(C2CO2)cc1` (stereo not given), “inactive”; with `O=C(Oc1ccc(Br)cc1)N1CCN2CCC1CC2`, “inactive”. Still for that read-out and setting: with `Nc1ccc([N+](=O)[O-])cc1` the entry was “inactive”; with `CC(C)COC(=O)c1ccccc1C(=O)OCC(C)C`, “inactive”. With `[Cl-].[Cl-].[Hg+2]`, the outcome was inactive.

Turning to `c1ccc(NNc2ccccc2)cc1`, the result was inactive. Still for that read-out and setting: with `c1ccc2c(c1)-c1cccc3cccc-2c13` the entry was “inactive”. Consider `CC(C)(C)OOC(=O)c1ccccc1`, for which the compound was classed as inactive. The same measure, in the same setting: with `ClC1=C(Cl)C2(Cl)C3C(Cl)C=CC3C1(Cl)C2(Cl)Cl` (stereo not given) the entry was “inactive”. Still for that read-out and setting: the same measure for `CS(=O)(=O)NC(=O)c1cc(Oc2ccc(C(F)(F)F)cc2Cl)ccc1[N+](=O)[O-]`: “inactive”; for `Cc1ccc(N)cc1`: “inactive”; for `Clc1ccc(C(c2ccc(Cl)cc2)C(Cl)Cl)cc1`: “inactive”. The same measure, in the same setting: with `Cc1cccc(N)c1N` the entry was “inactive”.

Regarding `C[C@]12C=CC3=C4CCC(=O)C=C4CC[C@H]3[C@@H]1CC[C@@H]2O`, the call was inactive. `CC(C)(C)C(O)(CCc1ccc(Cl)cc1)Cn1cncn1` (stereo not given): the AC50 was 50 µM (active). With `ClC1=C(Cl)[C@]2(Cl)[C@H]3[C@H]([C@@H]4C=C[C@H]3C4)[C@@]1(Cl)C2(Cl)Cl`, the result was inactive.

Turning to `Cc1ccc([N+](=O)[O-])cc1`, the compound was called inactive. The same measure, in the same setting: with `C1=Cc2cccc3cccc1c23` the entry was “inactive”; with `CO[C@@H]1[C@H](OC(=O)NC(=O)CCl)CC[C@]2(CO2)[C@H]1[C@@]1(C)O[C@@H]1CC=C(C)C`, “inactive”; with `COC(=O)c1ccccc1N`, “inactive”. The same measure, in the same setting: with `N#CC(Br)(Br)C(N)=O` the entry was “inactive”.

Consider `CCOc1cccc(C2(N3CCN(c4ccccc4)CC3)CCC(C)CC2)c1` (stereo not given), for which the outcome was inactive. Turning to `CCCCC(CC)COC(=O)c1ccc(C(=O)OCC(CC)CCCC)c(C(=O)OCC(CC)CCCC)c1` (stereo not given), the outcome was inactive.

Turning to `N#CC(Br)Br`, the compound was classed as inactive. For `CCCCCCCCn1sccc1=O`, the result was inactive.

Regarding `CC(C)N(Cc1ccccc1)C(=O)C(C)(C)C`, the compound was classed as inactive.

The AC50 is the concentration giving half of the maximal activity seen.
